Assay results published in PubChem BioAssay (NCATS).
Inconclusive results are not listed. Where a call stands in place of a potency, no number is given. Activity calls are given as the source filed them. The call rests on the fitted dose curve; in most records, active means well fitted inhibition curve with a large enough effect; inconclusive means small, poorly fitted or top-dose-only effect; inactive means flat fitted curve, though single readings scatter.

Each molecule was assayed against Ubiquitin carboxyl-terminal hydrolase 1 (Homo sapiens) (UniProt O94782) (assay: Inhibitors of USP1/UAF1: Pilot qHTS (AID 504865;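 further: rhodamine fluorescence freed from ubiquitin-rhodamine substrate followed over time; top concentration of the series differs between compounds; nearly all actives have a fitted effect of over 35% in size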)). Conditions: purified USP1/UAF1, Ub-rhodamine cleavage fluorescence; series mostly up to 114 µM.
Ubiquitin carboxyl-terminal hydrolase 1 (Homo sapiens), sequence (O94782 whole entry, looked up): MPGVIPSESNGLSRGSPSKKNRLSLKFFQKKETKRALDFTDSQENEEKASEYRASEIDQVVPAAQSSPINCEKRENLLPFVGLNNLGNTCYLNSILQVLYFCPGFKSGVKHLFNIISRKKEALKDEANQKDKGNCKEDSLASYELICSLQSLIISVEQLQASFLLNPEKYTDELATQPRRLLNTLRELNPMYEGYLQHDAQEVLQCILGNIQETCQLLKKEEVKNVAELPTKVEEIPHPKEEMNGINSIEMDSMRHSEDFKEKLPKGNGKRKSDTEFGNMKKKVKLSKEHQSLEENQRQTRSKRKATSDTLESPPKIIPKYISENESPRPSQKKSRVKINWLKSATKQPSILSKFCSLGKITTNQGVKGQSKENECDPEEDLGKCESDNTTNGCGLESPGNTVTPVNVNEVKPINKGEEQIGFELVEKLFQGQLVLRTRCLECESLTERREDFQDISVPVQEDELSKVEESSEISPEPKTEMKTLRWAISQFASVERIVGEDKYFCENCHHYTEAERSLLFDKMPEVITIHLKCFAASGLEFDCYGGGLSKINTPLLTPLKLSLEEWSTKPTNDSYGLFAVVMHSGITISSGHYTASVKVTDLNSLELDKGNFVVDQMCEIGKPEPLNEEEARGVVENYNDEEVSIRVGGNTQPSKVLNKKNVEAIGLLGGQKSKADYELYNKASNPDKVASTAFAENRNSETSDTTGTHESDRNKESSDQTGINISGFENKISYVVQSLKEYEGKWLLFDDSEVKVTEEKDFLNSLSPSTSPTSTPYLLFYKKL
Procedure, shortened: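 USP1/UAF1 complex (1nM) preincubated with compound 15 min at room temperature, then Ub-Rho substrate (150nM final) added. Fluorescence read kinetically at 480/540 nm, 6 reads every 60 seconds. Buffer: 50mM HEPES pH 7.8, 0.5mM EDTA, 0.1 mg/ml BSA, 1mM TCEP, 0.01% Tween-20.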

Structure (SMILES)	Potency
O=C1[O][Bi][O]c2ccccc21	inactive
Cc1cc(=O)c(C(=O)N[C@@H](C(=O)N[C@@H]2C(=O)N3C(C(=O)O)=C(CSc4nnnn4C)CS[C@H]23)c2ccc(O)cc2)c[nH]1	inactive
CO/N=C(\C(=O)N[C@@H]1C(=O)N2C(C(=O)[O-])=C(C[n+]3cccc4c3CCC4)CS[C@H]12)c1csc(N)n1	inactive
CC(C)Cc1ccc([C@@H](C)C(=O)NS(C)(=O)=O)cc1	inactive
CC12CCC(C[N+](C)(CCC[N+](C)(C)C)C1)C2(C)C (stereo unspecified)	inactive
O[C@@H]([C@H](O)[C@H](O)CBr)[C@H](O)CBr	inactive
CCc1ncnc2cc(OC)c(OC)cc12	inactive
C=CC[N+]1([C@H]2C[C@H]3[C@@H]4CC[C@H]5C[C@H](O)[C@@H](N6CCOCC6)C[C@]5(C)[C@H]4CC[C@]3(C)[C@H]2OC(C)=O)CCCC1	inactive
CCOC(=S)SSC(=S)OCC	inactive
O=C1c2ccccc2C(=O)C1c1ccc(Cl)cc1	inactive
CS(=O)(=O)c1ccc([C@@H](O)[C@@H](COC(=O)CN)NC(=O)C(Cl)Cl)cc1	inactive
O=C(O)/C=C/c1ccccc1	inactive
CNC(=O)c1c(I)c(C(=O)NCC(=O)Nc2c(I)c(C(=O)O)c(I)c(C(=O)NCCO)c2I)c(I)c(N(C)C(C)=O)c1I	inactive
Cc1ncc(COP(=O)(O)O)c(CN)c1O	inactive
O=C(CCCCCCCCCCCCC1CCCC1)Nc1ccc(S(=O)(=O)c2ccc(NC(=O)CCCCCCCCCCCCC3CCCC3)cc2)cc1	inactive
CCC(O)c1ccccc1 (stereo unspecified)	inactive
